Reference: the supplement of paper PMC8699584
Structures can show the parent of a compound that is named as a salt. ± gives the standard deviation of the averaged measurements.

How the values were obtained:
[1] = system: Molm13; assay: cell viability relative to DMSO control (bortezomib = 0%); higher = less growth inhibition; details: 10 nM; 72 h
In short: (§1)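 Each plate's values were converted to percentages by linear regression, taking DMSO-treated cells as 100% and positive-control-treated cells as 0%. These plates were 384-well plates of 679 approved and investigational compounds at a single 10 nM dose, onto which acute myeloid leukemia cells were dispensed at 1000 cells per well in 50 µL for 72 h, in duplicate. Cell viability came from CellTiter-Glo luminescence on an EnVision reader.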

[2] = system: Mv4-11; assay: as above; details: 10 nM; 72 h
In short: as §1

Compound	cell viability [1] [%]	cell viability [2] [%]
C#Cc1cccc(Nc2ncnc3cc(OC)c(OCCCCCCC(=O)NO)cc23)c1	105 ± 10	120 ± 20
CCS(=O)(=O)N1CC(CC#N)(n2cc(-c3ncnc4[nH]ccc34)cn2)C1 [Baricitinib†(Phosphate)]	112 ± 13	115 ± 5.4
C=CC(=O)Nc1cc2c(Nc3ccc(F)c(Cl)c3)ncnc2cc1OCCCN1CCOCC1 [Canertinib dihydrochloride]	101 ± 3.2	111 ± 6.1
CNC(=O)CN1CCC(Oc2cc3c(Nc4cccc(Cl)c4F)ncnc3cc2OC)CC1 [AZD8931 (Sapitinib)]	104 ± 6.3	116 ± 4.9
CCCCC/C=C\C/C=C\C/C=C\C/C=C\CCCC(=O)NC[C@]1(C)CCC[C@]2(C)c3ccc(C(C)C)cc3CC[C@@H]12 [Arachidonic Acid Leelamide]	105 ± 17	112 ± 1.2
O=C(c1cccc(Cl)c1F)N1CCN(Cc2cccc(Nc3nccs3)n2)CC1	95.9 ± 11	115 ± 9.6
O=c1c(O)c(-c2cc(O)c(O)c(O)c2)oc2cc(O)cc(O)c12 [Myricetin]	106 ± 20	114 ± 17
O=c1cc(-c2cccc3c2Sc2ccccc2S3)oc(N2CCOCC2)c1	104 ± 4.7	103 ± 28
Cn1cc(C2=C(c3cn(CCCSC(=N)N)c4ccccc34)C(=O)NC2=O)c2ccccc21 [Ro 31-8220 Mesylate]	108 ± 2.3	102 ± 4
COc1cc2ncnc(Nc3ccccc3)c2cc1OC	97.1 ± 10	107 ± 12
C=CC(=O)Nc1cc2c(Nc3ccc(F)c(Cl)c3)ncnc2cc1OCCCN1CCOCC1 [Canertinib (hydrochloride)]	93.9 ± 14	103 ± 7.2
O=S(=O)(c1cccc2cnccc12)N1CCCNCC1 [HA-1077 (hydrochloride)]	105 ± 14	112 ± 3.5
CN(C)C/C=C/C(=O)Nc1ccc(C(=O)Nc2cccc(Nc3ncc(Cl)c(-c4c[nH]c5ccccc45)n3)c2)cc1	88 ± 18	95.3 ± 1.1
O=c1cc(N2CCOCC2)oc2c(-c3cccc4c3sc3ccccc34)cccc12	108 ± 5.3	108 ± 8.2
Cc1cc(N2CCOCC2)ccc1Nc1nc(NC2CCCCC2)c2[nH]cnc2n1	119 ± 3.6	108 ± 15
C[C@@H]1O[C@@H](Oc2cc(O)c3c(=O)c(O[C@@H]4O[C@@H](C)[C@H](O)[C@@H](O)[C@H]4O)c(-c4ccc(O)cc4)oc3c2)[C@H](O)[C@H](O)[C@H]1O [Kaempferitrin]	114 ± 10	105 ± 3.1
O=C(NC(NC(=S)Nc1ccc(F)c([N+](=O)[O-])c1)C(Cl)(Cl)Cl)C(c1ccccc1)c1ccccc1 (stereo not drawn)	109 ± 8.2	104.1 ± 0.92
COc1cc2ncnc(Nc3ccc(O)cc3)c2cc1OC	116 ± 5	102 ± 7.1
CN1CCN(CCOc2cc(OC3CCOCC3)c3c(Nc4c(Cl)ccc5c4OCO5)ncnc3c2)CC1 [Saracatinib (AZD0530)]	98.2 ± 3.5	106 ± 6.2
Cc1ccc(C(=O)N(CCCN)[C@@H](c2nc3cc(Cl)ccc3c(=O)n2Cc2ccccc2)C(C)C)cc1	2.83 ± 14	6.27 ± 10
CC(C)(C)c1nc2c3cc[nH]c(=O)c3c3cc(F)ccc3c2[nH]1 [Pyridone 6]	99.5 ± 18	106 ± 7
O=C1NC(=O)/C(=C/c2ccc3c(c2)OCO3)S1	96 ± 3	112 ± 8
NC[C@@](O)(c1ccc(Cl)cc1)c1ccc(-c2cn[nH]c2)cc1	108 ± 8.3	123 ± 20
Cc1ncc(-c2ccnc(Nc3ccc(S(C)(=O)=O)cc3)n2)n1C(C)C	102 ± 14	122 ± 13
Cc1ccc(F)c(NC(=O)Nc2ccc(-c3cccc4[nH]nc(N)c34)cc2)c1 [Linifanib (ABT-869)]	61.8 ± 4	73.9 ± 13
COc1cc(Nc2ncc(F)c(Nc3ccc4c(n3)N(COP(=O)(O)O)C(=O)C(C)(C)O4)n2)cc(OC)c1OC [R788 (Fostamatinib) Disodium]	92 ± 3.9	96.4 ± 10
Nc1cccc(-c2cc3c(Oc4cccc(O)c4)ncnc3[nH]2)c1	101 ± 14	112 ± 13
Cc1ccc(-n2nc(C(C)(C)C)cc2NC(=O)Nc2ccc(OCCN3CCOCC3)c3ccccc23)cc1 [Doramapimod]	95.877 ± 0.081	98.1 ± 1.1
CO[C@H]1C[C@@H]2CC[C@@H](C)[C@@](O)(O2)C(=O)C(=O)N2CCCC[C@H]2C(=O)O[C@H]([C@H](C)C[C@@H]2CC[C@@H](O)[C@H](OC)C2)CC(=O)[C@H](C)/C=C(\C)[C@@H](O)[C@@H](OC)C(=O)[C@H](C)C[C@H](C)/C=C/C=C/C=C/1C [Rapamycin (Sirolimus)]	34.4 ± 8.5	43.3 ± 15
